Screening data: PubChem BioAssay, The Scripps Research Institute Molecular Screening Center
Shown are actives, neighbours in structure and some others; about 3.4% of the full set was active somewhere.
FBW7 act: activators of human E3 ligase FBW7 | Q969H0 | AlphaScreen FBW7–phospho-cyclin E peptide binding, activator screen | normalized activity (activation), % at 26.1 µM | hit rate 0.13% among 650,000 | AID 1259310; in the data active = normalized activity above about 1.9%;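 note: purified mutant Fbw7 with reduced substrate affinity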
TEAD-YAP block: TEAD-YAP interaction inhibition; HEK-TIYL cells, TEAD-Gal4/YAP UAS-luciferase luminescence; inhibition, % at 9.12 µM; hit rate 1.4% among 640,000; in the data active = inhibition above about 32%
GPR151 ag: activators of human GPR151; Q8TDV0; PathHunter beta-arrestin GPR151 cells, luminescence; activation, % at 11.2 µM; hit rate 1% among 650,000; AID 1508602; in the data active = activation above about 4.9%
MITF inh: blocks human microphthalmia-associated transcription factor; O75030; AlphaScreen MITF homodimerization, bead proximity signal; inhibition, % at 2.6 µM; hit rate 0.91% among 650,000; in the data active = inhibition above about 50%
Target sequence (O75030 whole entry, looked up): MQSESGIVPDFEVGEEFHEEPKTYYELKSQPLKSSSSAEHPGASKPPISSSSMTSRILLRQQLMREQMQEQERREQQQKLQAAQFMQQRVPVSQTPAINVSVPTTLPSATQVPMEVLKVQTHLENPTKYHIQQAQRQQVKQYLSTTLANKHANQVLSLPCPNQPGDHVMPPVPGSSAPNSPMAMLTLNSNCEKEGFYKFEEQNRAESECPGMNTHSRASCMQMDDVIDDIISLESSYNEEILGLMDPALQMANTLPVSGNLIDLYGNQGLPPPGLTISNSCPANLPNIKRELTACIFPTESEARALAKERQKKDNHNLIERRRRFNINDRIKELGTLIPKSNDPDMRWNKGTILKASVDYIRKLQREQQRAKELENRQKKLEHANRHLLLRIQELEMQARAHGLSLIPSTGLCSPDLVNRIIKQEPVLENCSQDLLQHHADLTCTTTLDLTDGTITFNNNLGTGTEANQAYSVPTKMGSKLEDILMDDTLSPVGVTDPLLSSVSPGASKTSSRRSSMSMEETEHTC
MITF inh conf: human MITF inhibition, confirmation. shares compounds with MITF inh. AlphaScreen MITF homodimerization, biotin/His-MITF beads. inhibition, % at 2.6 µM. hit rate 16% among 4,700;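 active = inhibition above a cutoff derived from the DMSO control wells, cut at about 28% in these data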;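 note: inhibitors lower the bead chemiluminescence by keeping MITF from dimerizing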
AlphaScreen DR: AlphaScreen optical interference, dose response counter-screen. IC50, µM. shares compounds with MITF inh. hit rate 6% among 480. AlphaScreen optical interference counterscreen, cell-free; call rule not given here
AS interf ctr: optically interferes with AlphaScreen signal; inhibition, % at 2.6 µM; LysRS AlphaScreen counterscreen, signal interference, triplicate; shares compounds with MITF inh; hit rate 7.6% among 4,700; AID 1259376;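 active = inhibition above a cutoff derived from the DMSO control wells, cut at about 30% in these data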
Of the large screens only hits and unclear results are named; the others gave an inactive call (follow-up assays come after a bar, where shown).

COC(=O)c1c(OCCc2ccccn2)cc(=O)n2c1CCN(CC1CC1)CC2	none
CNC(=O)C1CC(=O)N(CCc2ccc(C)cc2)C1 (centres undefined)	none
COc1ccc(CN2CCN(Cc3ccc(F)cc3)CC2)c(OC)c1OC	MITF inh 59.9 | MITF inh conf inactive | AS interf ctr inactive
O=C1CCCN1CCn1cnc2c(NCCOc3ccccc3)nc(Nc3ccc(-n4ccnc4)cc3)nc21	none
COc1cc(CNc2ncn[nH]2)cc(Cl)c1OC	none
CCOC(=O)CCC(=O)Nc1cc(-c2ccc(C)cc2)[nH]n1	none
Cc1ccc(S(=O)(=O)n2nc(C(F)(F)F)c3cnccc32)cc1	none
C=CCNCCOCCOc1cccc(Br)c1	MITF inh 60.5 | MITF inh conf inactive | AS interf ctr inactive
CC(=O)N(C)c1ccc(OCC(O)CN2CCN(c3ccccn3)CC2)cc1 (centres undefined)	MITF inh 65 | MITF inh conf inactive | AS interf ctr inactive
CC(=O)c1ccc(NC(=O)CNCC(c2ccccc2)N(C)C)cc1 (centres undefined)	MITF inh 65.8 | MITF inh conf inactive | AS interf ctr inactive
CCOc1ccccc1CN1CCCC(C(=O)N2CCCCCC2)C1 (centres undefined)	MITF inh 70 | MITF inh conf inactive | AS interf ctr inactive
CCCCOc1ccc(NC(=O)CN2CCN(C(C)=O)CC2)cc1	MITF inh 66 | MITF inh conf inactive | AS interf ctr inactive
O=C(CN(CCc1ccccc1)S(=O)(=O)c1ccc(Br)cc1)NCc1ccc(Cl)cc1	none
O=[N+]([O-])c1ccccc1CN1CCN(C2CCN(Cc3ccccc3)CC2)CC1	MITF inh 87.6 | MITF inh conf inactive | AS interf ctr inactive
CN(CCc1ccccn1)Cc1ccc([N+](=O)[O-])cc1	MITF inh 75 | MITF inh conf inactive | AS interf ctr inactive
CCN(Cc1ccco1)C(=O)Cn1nc2c(C)cc3ccccc3n2c1=O	none
CCCN1CCN(C(=O)C2CCCN(c3nc4ccc(OCC)cc4s3)C2)CC1 (centres undefined)	MITF inh 62 | MITF inh conf inactive | AS interf ctr inactive
COCc1cc(C)n(CC(=O)Nc2cccc(C)c2)c(=O)c1C#N	none
Cc1ccc(C(=O)NCC(=O)NCC(=O)OCC(=O)c2ccc(Cl)cc2)cc1	none
O=C(c1cccc(F)c1)N1CCN(Cc2ccccc2Br)CC1	MITF inh 57.0 | MITF inh conf inactive | AS interf ctr inactive
O=C(O)CCC(C(=O)O)N1C(=O)/C(=C/c2ccccc2)SC1=S (centres undefined)	none
O=C(NCC1COc2ccccc2O1)c1cccc(Br)c1 (centres undefined)	none
COC(=O)c1cc(N2C(=O)C3C4C=CC(C(OC(C)=O)OC(C)=O)(O4)C3C2=O)ccc1Cl (centres undefined)	none
O=[N+]([O-])c1ccccc1CN1CCN(C2CC3CCC2C3)CC1 (centres undefined)	MITF inh 66.8 | MITF inh conf inactive | AS interf ctr inactive
CC(C)c1cccc(OCCOCCNC(C)(C)C)c1	MITF inh 67.0 | MITF inh conf inactive | AS interf ctr inactive
Cc1cc(C(C)(C)C)ccc1OCCCN1CCN(C)CC1	MITF inh 63 | MITF inh conf inactive | AS interf ctr inactive
CN(Cc1ccccc1)c1cc(-c2ccccn2)nc(-c2ccccn2)n1	TEAD-YAP block 40, MITF inh 79 | MITF inh conf 37 | AS interf ctr 81
CCSc1nnc(NC(=O)CSc2nc3c(c(=O)n2-c2ccc(Br)cc2)SCC3)s1	none
CCc1ccccc1OCCOCCN1CCN(C)CC1	MITF inh 58.4 | MITF inh conf inactive | AS interf ctr inactive
COc1ccc(C(=O)CSc2ncn[nH]2)cc1C	MITF inh 69.2 | MITF inh conf inactive | AS interf ctr inactive
CCC(C)NCCOCCOc1ccc(C)cc1OC (centres undefined)	MITF inh 53.9 | MITF inh conf inactive | AS interf ctr inactive
CCc1ccc(C2NCCc3cc4c(cc32)OCCO4)cc1 (centres undefined)	none
C=CCc1ccccc1OCCOCCN1CCCCC1	MITF inh 79 | MITF inh conf inactive | AS interf ctr inactive
O=C1N[C@H](Cc2ccccc2)C(=O)N2CCN(C(=O)NCc3ccccc3)C[C@H]12	MITF inh 69 | MITF inh conf 64 | AlphaScreen DR inactive | AS interf ctr inactive
CCc1ccc(CN2CCN(Cc3cc(OC)c(OC)c(OC)c3)CC2)cc1	MITF inh 58 | MITF inh conf inactive | AS interf ctr inactive
COc1cccc(CN2CCC(N3CCN(c4ccccc4F)CC3)CC2)c1	MITF inh 73 | MITF inh conf inactive | AS interf ctr inactive
CCNc1nc(NCc2cccnc2)c2[nH]cnc2n1	none
C=CC1=C(C(=O)O)N2C(=O)[C@@H](NC(=O)/C(=N\O)c3csc(N)n3)[C@H]2SC1 (stereo in doubt)	MITF inh 59 | MITF inh conf 59 | AS interf ctr 46
CC(C)c1ccc(Nc2nc(CC(=O)O)cs2)cc1	none
CC(C)(C)C(=O)NCC1Cc2cccc(-c3ccc(S(C)(=O)=O)cc3)c2O1 (centres undefined)	none
CCOC(=O)C1CCCCN1Cc1ccccc1C(F)(F)F (centres undefined)	MITF inh 53 | MITF inh conf inactive | AS interf ctr inactive
O=C(NCc1ccccc1)C1C2C=CC3(CN(Cc4ccccc4)C(=O)C13)O2 (centres undefined)	none
CCCNc1ccnc(Nc2ccc(-n3ccnc3)cc2)n1	none
CCOc1ccccc1CN1CCC(N2CCCCCC2)CC1	MITF inh 78 | MITF inh conf inactive | AS interf ctr inactive
O=C(Cc1ccc2c(c1)OCO2)Nc1cc(Nc2ccccc2-c2nn[nH]n2)c(F)cn1	none
CCN(CC)CCCCCCn1c(C)cc(=O)n(C)c1=O	none
CCOC(=O)c1ccc(CN(Cc2ccncc2)S(=O)(=O)c2cccc([N+](=O)[O-])c2)cc1	none
CC(C)(C)c1cc(Cl)ccc1OCCOCCN1CCOCC1	MITF inh 64 | MITF inh conf inactive | AS interf ctr inactive
C1=CC2CC1CC2CN1CCN(CCCc2ccccc2)CC1 (centres undefined)	MITF inh 70 | MITF inh conf inactive | AS interf ctr inactive
CC(C)CC(=O)N1CCN(Cc2ccccc2C(F)(F)F)CC1	MITF inh 58.4 | MITF inh conf inactive | AS interf ctr inactive
Cc1cccc(C)c1NC1=NC(=S)N(c2ccc(Br)cc2)C1(C)Cc1ccccc1 (centres undefined)	none
c1coc(CN2CCN(Cc3cccc4ccccc34)CC2)c1	MITF inh 76 | MITF inh conf inactive | AS interf ctr inactive
O=c1[nH]cc(S(=O)(=O)O)c2ccccc12	MITF inh 65 | MITF inh conf inactive | AS interf ctr inactive
Cc1nc(NCc2ccco2)c2c(C)c(C)sc2n1	TEAD-YAP block 42.6, MITF inh 59.3 | MITF inh conf inactive | AS interf ctr inactive
COc1ccc2nc(N3CCN(C(=O)C4CCCN4S(C)(=O)=O)CC3)sc2c1 (centres undefined)	none
COc1ccc(-c2nc(N3CCC(C)CC3)c3ccccc3n2)cc1OC	none
CCN(CCN(C)C)Cc1ccc(Cl)cc1Cl	MITF inh 55.7 | MITF inh conf inactive | AS interf ctr inactive
COc1ccc(-c2cc(-c3ccccc3)c(C#N)c(S(=O)Cc3ccccc3)n2)cc1 (centres undefined)	none
